# Six1-Eya2 inh: inhibitors of human Six1/Eya2 interaction; Q15475+O00167; AlphaScreen GST-Six1/His-Eya2 binding, biochemical; hits give low values; activity change, % (test concentration not listed); actives 0.56% (n = 360,000); in the data active means activity change below about -65%; inconclusive means mostly about -30% to -63%; further: on the % scale 0 is the no-effect control and ±100 the full control effect
# Target sequence (O00167 whole entry, looked up): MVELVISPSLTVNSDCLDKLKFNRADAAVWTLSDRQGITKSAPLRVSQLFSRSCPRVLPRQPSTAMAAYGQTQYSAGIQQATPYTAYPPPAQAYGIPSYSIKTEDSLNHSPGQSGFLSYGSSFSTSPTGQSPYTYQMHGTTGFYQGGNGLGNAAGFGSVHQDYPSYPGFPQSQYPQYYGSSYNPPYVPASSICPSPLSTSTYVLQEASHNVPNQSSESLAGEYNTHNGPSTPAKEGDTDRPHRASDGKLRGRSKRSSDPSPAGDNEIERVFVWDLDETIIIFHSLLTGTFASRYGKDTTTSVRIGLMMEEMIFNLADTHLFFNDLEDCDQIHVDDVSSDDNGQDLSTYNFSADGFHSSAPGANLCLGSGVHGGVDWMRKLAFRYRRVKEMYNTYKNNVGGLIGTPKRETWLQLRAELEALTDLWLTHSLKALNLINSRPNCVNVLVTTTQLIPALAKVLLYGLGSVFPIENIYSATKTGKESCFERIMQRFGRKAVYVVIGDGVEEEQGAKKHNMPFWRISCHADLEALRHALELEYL
# Target sequence (Q15475 whole entry, looked up): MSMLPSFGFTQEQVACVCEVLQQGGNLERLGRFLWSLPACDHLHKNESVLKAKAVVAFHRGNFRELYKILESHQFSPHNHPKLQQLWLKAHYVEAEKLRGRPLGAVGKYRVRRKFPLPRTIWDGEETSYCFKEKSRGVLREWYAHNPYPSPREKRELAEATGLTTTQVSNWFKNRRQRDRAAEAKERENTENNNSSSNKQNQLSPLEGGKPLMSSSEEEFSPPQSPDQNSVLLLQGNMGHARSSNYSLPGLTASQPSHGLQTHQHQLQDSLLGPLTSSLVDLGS
#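 AlphaScreen luminescence read after one hour at 37 °C in darkness. Pin-transferred compounds met GST-Six1 and His-Eya2 protein (5X stock 250 nM/500 nM) plus glutathione donor and Ni-chelate acceptor beads (5X, 50 ug/mL).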
# G9a block: blocks human histone lysine methyltransferase G9a; Q96KQ7; G9a H3K9 monomethylation, AlphaScreen, 2 h; Potency, µM (series often up to 102 µM), for inactives: at the highest dose activity, negative = inhibition, actives largely listed as inhibitors; actives 8.8% (n = 350,000); further: potency means the concentration at half of the fitted maximal effect; on the % scale 0 is the no-effect control and ±100 the full control effect; nearly all actives have a fitted effect of over 75% in size
#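 Methyltransferase reactions run at room temperature for 2 h (20 nM enzyme, 500 nM biotin-H3K9 peptide, 20 uM SAM) after a 15 min compound preincubation; product detected by AlphaScreen beads and anti-H3K9me1 antibody.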
# CtBP-E1A inh: CtBP/E1A binding inhibition. activity change, % (concentration not given with the values). AID 651724. actives 0.49% (n = 340,000). AlphaScreen GST-E1A/His-CtBP binding, 1536-well; hits give low values; in the data active means activity change below about -65%; inconclusive means mostly about -30% to -63%; further: on the % scale 0 is the no-effect control and ±100 the full control effect
#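 AlphaScreen with 125 nM GST-E1A and 125 nM His-CtBP (5X stocks) in Tris pH 8.0, 300 mM NaCl, BSA, Tween 20, TCEP. Compounds preincubated 2 h at 37 deg C, then glutathione donor/nickel acceptor beads added for 1 h at 37 deg C in dark.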
# BAZ2B inh: BAZ2B (human) inhibition; AlphaScreen BAZ2B-H3K14Ac peptide displacement; Q9UIF8; Potency, µM (doses to about 114 µM), inactives show at the highest dose activity change, negative = inhibition, actives largely listed as inhibitors; AID 504333; actives 4.4% (n = 360,000); further: potency means the concentration at half of the fitted maximal effect; on the % scale 0 is the no-effect control and ±100 the full control effect; nearly all actives have a fitted effect of over 60% in size
#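 Complex of BAZ2B and biotin-H3K14Ac (50 nM apiece) forms over 30 min at RT, then faces library compounds up to 110 uM for another 30 min; AlphaScreen beads added, 20 min dark incubation, luminescence read.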
# JMJD2A Tudor: JMJD2A Tudor domain (human) inhibition. AlphaScreen JMJD2A-Tudor / H3K4me3 peptide binding. Potency, µM (top dose mostly 114 µM), without a hit: at the top dose activity change, negative = inhibition, most hits filed as inhibitors. actives 4.4% (n = 390,000). AID 504339; further: potency means the concentration at half of the fitted maximal effect; on the % scale 0 is the no-effect control and ±100 the full control effect; nearly all actives have a fitted effect of over 50% in size
# HP1b chromo inh: HP1-beta chromodomain-methylated histone interaction inhibition | P83916 | AlphaScreen HP1-beta / biotin-H3K9me3 peptide binding | Potency, µM (series often up to 114 µM), inactives show at the top dose activity change, negative = inhibition, hits mostly inhibitors | actives 0.56% (n = 390,000) | AID 540317; further: potency means the concentration at half of the fitted maximal effect; nearly all actives have a fitted effect of over 70% in size
#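 HP1-beta protein (50 nM final) preincubated 30 min at room temperature with biotinylated H3(1-18)K9me3 peptide (50 nM) in PBS pH 7.4, 0.01% Tween-20, then compound added for 30 min. AlphaScreen streptavidin donor/nickel chelate acceptor beads (10 ug/mL final), 30 min dark, luminescence read.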
# An asterisk follows results filed as active; u = inconclusive; x = no result given; ! = repeats disagree; [ ] = dose if it differs, or a comment. An excerpt weighted towards active compounds, which were near 10% of everything screened. Unless noted, the call rests on the fitted dose curve; in most records, active means well fitted inhibition curve with a large enough effect; inconclusive means small, poorly fitted or top-dose-only effect; inactive means no such curve, though single readings can be large or run the other way.
SMILES,Six1-Eya2 inh,G9a block,CtBP-E1A inh,BAZ2B inh,JMJD2A Tudor,HP1b chromo inh
COc1ccc(NC2Oc3cc4c(cc3C(c3cc(OC)c(OC)c(OC)c3)C2C)OCO4)cc1 (centres undefined),-16.2,x,u,x,56.2µM*,u
O=c1c2ccccc2nc(CNc2ccccc2)n1-c1ccccc1,7.5,31.6µM*,5.6,-12.2%,-24.1%,45.2%
COc1cc(OC)c2c(c1)OC(c1ccc(OC)c(OC)c1)C(O)C2 (centres undefined),x,-23.9%[2.33 µM],x,x,x,x
O=P(O)(O)c1ccccc1OCCOCCOCCOCCOc1ccccc1P(=O)(O)O,1.7,10µM*,-5.3,-34.1%,-8.3%,47.2%
O=C1NC(=O)C(=Cc2ccc(OCCOc3ccc([N+](=O)[O-])cc3)cc2)C(=O)N1,-15.3,22.4µM*,4.5,44.7µM*,50.1µM*,-4.2%
CCOc1ccc(C2c3c(-c4ccccc4O)n[nH]c3C(=O)N2Cc2ccncc2)cc1 (centres undefined),x,3.4%[59 µM],x,-30.3%,u,24.9%
COc1cc(CNC(=O)CCCC/C=C/C(C)C)ccc1O,-6.4,3.5%[59 µM],-2.1,9.2%,-5.8%,51.1%
CCOP(=O)(OCC)c1nc(-c2ccc(F)cc2)oc1NCc1ccccc1,-23.1,28.9%[12.7 µM],u,u,-12.3%,-7.1%
O=C1CC(=O)N(Cc2ccccc2)C(=S)N1,3.0,79.4µM*,0.0,-4.8%,-17.5%,-1.5%
O=P1(Oc2ccccc2)CC=CC(COCc2ccccc2)O1 (centres undefined),x,x,x,x,0.7%,35.3%
O=C(c1cnccn1)N1CCC2(CC1)CN(Cc1ccncc1)C2,x,-4.0%[12.7 µM],x,x,x,x
CCCCn1c(O)c(C(C)=NCc2ccc3c(c2)OCO3)c(=O)[nH]c1=O,23.3,x,1.9,0.6%,89.1µM*,-9.0%
O=C(O)CCCC[C@@H]1SC[C@@H]2NC(=O)N[C@@H]21,7.3,x,9.0,x,u,-72.2%
CCC(C)n1c(O)c(C(c2ccccn2)c2c(O)n(C(C)CC)c(=S)[nH]c2=O)c(=O)[nH]c1=S (centres undefined),-13.7,11.2µM*,-14.0,35.5µM*,u,29.3%
CCOc1ccc(N2C(=O)NC(=O)/C(=C\c3cc(OC)c(OC)cc3[N+](=O)[O-])C2=O)cc1,-12.2,17.8µM*,-5.0,u,u,-17.0%
O=C1NC(=O)C(=Cc2ccc(N3CCOCC3)cc2)C(=O)N1,1.9,44.7µM*,3.0,-3.2%,0.0%,50.4%
O=C1NC(=O)C(=Cc2coc3ccc(O)cc3c2=O)C(=O)N1,0.0,x,-2.9,u,-17.5%,13.1%
COc1cc(C(=O)OC2C[C@H]3CC[C@@H](C2)N3)ccc1O (some centres undefined),0.8,39.8µM*,x,-19.1%,-17.1%,19.4%
Cc1ccc(N2C(=O)NC(=O)/C(=C/c3ccc(OC(=O)c4cccs4)cc3)C2=O)cc1,u,12.6µM*,-8.0,7.6%,89.1µM*,42.7%
C/C(=N\NC(=O)c1ccncc1)c1c(O)n(Cc2ccccc2)c(=O)[nH]c1=O,-5.3,42.8%[59 µM],-18.8,-16.1%,-11.1%,39.6%
CCc1nn2c(=O)cc(N3CCN(C)CC3)nc2s1,x,x,x,x,-17.7%,x
COc1ccccc1N1CCN(Cc2cccc(OC)c2O)CC1,-3.5,44.7µM*,2.5,50.1µM*,u,15.5%
COc1ccc(-c2nc3ccccc3c(=O)n2-c2ccc(OC)cc2)cc1,-6.7,-2.9%[0.501 µM],0.4,-5.2%,-12.0%,27.7%
CCC(=O)N1CCN(c2cc3c(cc2F)c(=O)c(C(=O)O)cn3CC)CC1,-9.1,x,-5.3,x,6.31µM*,3.2%
CNC(=O)Oc1ccc2c(c1)[C@]1(C)CCN(C)[C@@H]1N2C,-2.3,44.7µM*!,4.1,6.2%,-13.1%,8.4%
SMILES,Six1-Eya2 inh,G9a block,CtBP-E1A inh,BAZ2B inh,JMJD2A Tudor,HP1b chromo inh
Cc1cc(C(C#N)c2ccc(Cl)cc2)c(Cl)cc1NC(=O)c1cc(I)cc(I)c1O (centres undefined),8.6,14.1µM*,13.5,44.7µM*,50.1µM*,-13.2%
COc1ccc(Cc2nccc3cc(OC)c(OC)cc23)cc1OC,-23.0,5.62µM*!,-18.4,u,-19.4%,-4.2%
Cc1nn(CCc2n[nH]c(=S)n2-c2cccc(Cl)c2)c(C)c1[N+](=O)[O-],0.2,1.12µM*,3.7,1.7%,44.7µM*,21.3%
CCC(C(=O)Nc1ccccc1F)N1C(=O)CN=C(c2ccccc2)c2ccccc21 (centres undefined),x,-28.5%[59 µM],x,x,-22.3%,-0.3%
O=C(Nc1ccccc1)N1CCC2(CC1)CCN(C(=O)Oc1ccccc1)CC2,x,-12.7%[12.7 µM],x,x,x,x
O=[N+]([O-])c1ccc(O[C@@H]2O[C@H](CO)[C@@H](O)[C@H](O)[C@H]2F)c([N+](=O)[O-])c1,x,23.8µM*!,x,x,x,x
NS(=O)(=O)c1nc[nH]c1[N+](=O)[O-],8.3,x,-3.7,x,20µM*,5.0%
Cc1cccc(N2C(=O)NC(=O)/C(=C/c3ccc(N4CCOCC4)cc3)C2=O)c1,-5.1,u,-13.6,x,-11.6%,23.1%
N#C/C(=C\c1ccc(O)c(O)c1)C(=O)NCCCNC(=O)/C(C#N)=C/c1ccc(O)c(O)c1,x,1.68µM*,x,x,x,x
CCCCC[C@@H](/C=C/C=C\C/C=C\C/C=C\CCCC(=O)O)OO,x,27.3%[59 µM],x,x,x,x
Brc1ccc2c(c1)C(OC1CN3CCC1CC3)c1ccccc1CS2 (centres undefined),-13.7,15.8µM*,-9.8,-37.2%,-34.9%,6.2%
CC1OC(C)OC(C)O1 (centres undefined),x,0.5%[12.7 µM],x,x,x,x
CN1CC[C@@]2(C)c3cc(O)ccc3N(C)[C@@H]12,-0.8,x,u,x,3.98µM*!,u
Cn1c(O)c(C(=O)c2ccccc2F)c(=O)n(C)c1=O,4.4,11.2µM*,1.2,-29.5%,-17.2%,27.9%

# Source: PubChem BioAssay (National Center for Advancing Translational Sciences (NCATS))
